20 molecules from PubChem BioAssay can be followed below.

Experiment [1] is described as follows: antimalarial activity against Dd2 strain (AID 2302;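 active = growth inhibition above 50% at the single 2 µM test dose, taken to imply half-maximal potency below 2 µM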;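 note: 0% = DMSO untreated growth and 100% = chloroquine plus artemisinin killed control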). Particulars: P. falciparum Dd2 in RBCs, LDH growth readout, 72 h; at 2 µM; active compounds read high.
Experiment [2] can be described thus: human hepatoma cell viability loss – ATP luminescence, cytotoxicity control for P. falciparum antimalarial project, primary screen (AID 2303;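 active = inhibition above 50%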;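 note: 0% = DMSO wells and 100% = digitonin-killed cells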). Particulars: HepG2 viability, 24-48 h, at 10 µM, active compounds read high.
Experiment [3] deals with L-lactate dehydrogenase (Plasmodium falciparum (isolate CDC / Honduras)) (UniProt Q27743). Briefly: PfLDH activity inhibition – cell lysate, 3D7 strain, counter-screen for P. falciparum growth inhibition project (AID 2304).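 Note: 0% = vehicle and 100% = reference inhibitor.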 Particulars: P. falciparum 3D7 crude extract, LDH APAD/NBT absorbance; at 2 µM; active compounds read high. For orientation: Counterscreens check selectivity or assay interference.

The nature of experiment [4]: inhibition of 3D7 malaria parasite growth – strain 3D7 (AID 2306).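 Note: 0% = DMSO wells and 100% = chloroquine plus artemisinin control wells.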 Particulars: P. falciparum 3D7 erythrocytic growth, LDH absorbance, 72 h; at 2 µM; active compounds read high.
The target in experiment [5] is Calcium-dependent protein kinase 1 (Plasmodium falciparum (isolate 3D7)) (UniProt P62344). Briefly: PfCDPK1 kinase inhibitors, biochemical, TCAMS library (AID 1159585; cut-off not given, nearly all actives have IC50 up to about 0.98 µM;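 note: inhibitors leave more ATP so luminescence rises with inhibition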). Particulars: recombinant PfCDPK1, Kinase-Glo ATP depletion luminescence. A general note: Kinase-Glo reads ATP consumption through a luciferase reaction.
The target in experiment [6] is Plasmodium falciparum protein kinase 6 (PK6, PF3D7_1337100) (UniProt Q8IDW1). The experiment is described as follows: PfPK6 kinase inhibitors, biochemical, TCAMS library (AID 1159586). Particulars: recombinant PfPK6, Kinase-Glo ATP depletion luminescence.
Experiment [7] has as its target Protein kinase 7 (PK7), Plasmodium falciparum 3D7 (PF3D7_0213400) (UniProt Q7YTF7). The experiment is described as follows: inhibition of Plasmodium PK7 catalytic activity – biochemical, TCAMS antimalarial set, Kinase-Glo luminescence (AID 1159587). Particulars: recombinant PfPK7, Kinase-Glo ATP depletion luminescence.
The target of experiment [8] is Calcium-dependent protein kinase 4 (Plasmodium falciparum (isolate 3D7)) (UniProt Q8IBS5). Briefly: PfCDPK4 kinase inhibitors, biochemical, TCAMS library (AID 1159588; cut-off not given, nearly all actives have IC50 up to about 0.91 µM). Particulars: recombinant PfCDPK4, Kinase-Glo ATP depletion luminescence.

As a reminder, the inhibition is the relative decrease from the control value, in per cent.

A number with no mark means an inactive call. For some of these results: Measured potencies and affinities stand elsewhere. Calls of active or inactive are those of the source. Unless noted, the rule behind the calls is not given here.

Sequence of L-lactate dehydrogenase (Plasmodium falciparum (isolate CDC / Honduras)) (Q27743 whole entry, looked up): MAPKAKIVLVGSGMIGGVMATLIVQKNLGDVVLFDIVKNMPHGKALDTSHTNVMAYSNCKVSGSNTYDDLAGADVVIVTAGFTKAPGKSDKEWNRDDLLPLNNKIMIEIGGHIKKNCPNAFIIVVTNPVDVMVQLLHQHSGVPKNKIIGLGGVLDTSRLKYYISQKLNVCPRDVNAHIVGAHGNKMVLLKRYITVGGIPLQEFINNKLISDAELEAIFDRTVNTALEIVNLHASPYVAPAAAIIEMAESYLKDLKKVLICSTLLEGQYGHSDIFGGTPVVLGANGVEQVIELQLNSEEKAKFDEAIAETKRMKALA
Sequence of Plasmodium falciparum protein kinase 6 (PK6, PF3D7_1337100) (Q8IDW1 1-305): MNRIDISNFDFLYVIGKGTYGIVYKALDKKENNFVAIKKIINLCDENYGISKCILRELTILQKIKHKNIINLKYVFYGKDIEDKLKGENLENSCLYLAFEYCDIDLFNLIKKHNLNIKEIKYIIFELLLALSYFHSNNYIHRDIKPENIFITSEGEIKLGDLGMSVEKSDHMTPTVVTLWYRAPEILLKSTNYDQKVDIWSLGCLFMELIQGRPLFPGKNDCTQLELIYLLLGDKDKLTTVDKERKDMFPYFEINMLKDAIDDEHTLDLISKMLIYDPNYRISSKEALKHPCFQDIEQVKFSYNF
Sequence of Calcium-dependent protein kinase 4 (Plasmodium falciparum (isolate 3D7)) (Q8IBS5 whole entry, looked up): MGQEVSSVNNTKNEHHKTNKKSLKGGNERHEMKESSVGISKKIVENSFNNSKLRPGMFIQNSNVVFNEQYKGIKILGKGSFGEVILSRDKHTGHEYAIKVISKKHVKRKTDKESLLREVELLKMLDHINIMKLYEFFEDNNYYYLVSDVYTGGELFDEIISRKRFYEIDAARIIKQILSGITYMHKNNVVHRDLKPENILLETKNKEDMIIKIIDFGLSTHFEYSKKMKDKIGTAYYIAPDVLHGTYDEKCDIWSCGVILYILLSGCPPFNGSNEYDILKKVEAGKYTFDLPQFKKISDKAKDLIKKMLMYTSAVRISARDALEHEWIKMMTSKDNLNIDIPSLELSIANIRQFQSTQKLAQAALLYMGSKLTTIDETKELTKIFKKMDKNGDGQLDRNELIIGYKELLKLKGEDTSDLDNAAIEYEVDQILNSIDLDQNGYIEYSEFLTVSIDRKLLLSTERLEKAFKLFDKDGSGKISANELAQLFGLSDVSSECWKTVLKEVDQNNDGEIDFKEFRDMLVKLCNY
Sequence of Calcium-dependent protein kinase 1 (Plasmodium falciparum (isolate 3D7)) (P62344 whole entry, looked up): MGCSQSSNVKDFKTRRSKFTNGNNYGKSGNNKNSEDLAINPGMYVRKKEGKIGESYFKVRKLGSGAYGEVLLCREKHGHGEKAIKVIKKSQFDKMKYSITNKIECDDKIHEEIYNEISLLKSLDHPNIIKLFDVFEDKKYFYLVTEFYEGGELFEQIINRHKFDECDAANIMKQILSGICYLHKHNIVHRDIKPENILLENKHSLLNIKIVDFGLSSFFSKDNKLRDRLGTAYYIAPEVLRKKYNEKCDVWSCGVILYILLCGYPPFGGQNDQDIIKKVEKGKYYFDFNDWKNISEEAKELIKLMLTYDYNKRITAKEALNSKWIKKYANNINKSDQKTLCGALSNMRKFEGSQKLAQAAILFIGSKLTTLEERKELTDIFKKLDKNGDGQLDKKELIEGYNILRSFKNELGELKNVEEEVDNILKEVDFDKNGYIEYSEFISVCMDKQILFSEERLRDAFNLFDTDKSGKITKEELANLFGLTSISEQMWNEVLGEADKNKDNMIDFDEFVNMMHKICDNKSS
Sequence of Protein kinase 7 (PK7), Plasmodium falciparum 3D7 (PF3D7_0213400) (Q7YTF7 1-343): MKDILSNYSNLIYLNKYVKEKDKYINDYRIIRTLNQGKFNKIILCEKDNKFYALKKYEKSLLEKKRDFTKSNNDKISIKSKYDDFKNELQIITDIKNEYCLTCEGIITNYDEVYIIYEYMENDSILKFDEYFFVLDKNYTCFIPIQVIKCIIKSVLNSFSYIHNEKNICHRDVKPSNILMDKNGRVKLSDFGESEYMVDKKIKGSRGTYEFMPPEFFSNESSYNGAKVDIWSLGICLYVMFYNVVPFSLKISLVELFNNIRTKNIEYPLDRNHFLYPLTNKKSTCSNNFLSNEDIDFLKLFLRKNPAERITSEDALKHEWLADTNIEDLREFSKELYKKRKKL

On to `COc1ccc(S(=O)(=O)NC2CCN(CCNC(=O)Nc3cc(C)nc4ccccc34)C2)cc1` (stereo not given), for which the growth inhibition is 41% in experiment [1] and 88% (active) in experiment [4]. Moreover, the figures for the inhibition in experiment [2] and in experiment [3] were -2% and 1%, respectively. For the same molecule, the outcome in experiment [5], in experiment [6], in experiment [7] and in experiment [8] was inactive.
In the case of `COC(=O)c1ccc(NC(=O)Nc2cccc(CCNCc3ccccc3)c2)cc1`, the growth inhibition in experiment [1] is 10%; in experiment [4], 96% (active). Moreover, the inhibition is 2% in experiment [2] and 6% in experiment [3]. The result in experiment [5], in experiment [6], in experiment [7] and in experiment [8] was inactive.
For the molecule `O=C(NCCCN1CCC(NC(=O)c2ccc(-c3cccnc3)cc2)CC1)c1ccc(Cl)c(Cl)c1`, the growth inhibition was 23% in experiment [1] and 94% (active) in experiment [4]. The values for the inhibition in experiment [2] and in experiment [3] were 17% and -5%, respectively. For the same molecule, the result in experiment [5], in experiment [6], in experiment [7] and in experiment [8] was inactive.
In the case of `COc1ccccc1/C=C/C(=O)N(C)C1CCN(CCCCCNC(=O)/C=C/c2ccc(Cl)c(Cl)c2)CC1`, the values for the growth inhibition in experiment [1] and in experiment [4] were 63% (active) and 83% (active), respectively. Further, the inhibition in experiment [2] was 71% (active); in experiment [3], -3%. The result in experiment [5], in experiment [6], in experiment [7] and in experiment [8] was inactive.
With `Cn1nccc1C(=O)NCCNCc1ccc(-c2cccc(-c3nc4ccc(F)cc4[nH]3)c2)cc1`, the growth inhibition in experiment [1] was 98% (active); in experiment [4], 102% (active). Also, the values for the inhibition in experiment [2] and in experiment [3] were 37% and -7%, respectively. Besides, the outcome in experiment [5], in experiment [6], in experiment [7] and in experiment [8] was inactive.
Turning to `c1cc(CN2CCN(CCN3CCOCC3)CC2)cc(-c2cccc(-c3nc4ccccc4[nH]3)c2)c1`, the growth inhibition in experiment [1] and in experiment [4] was 100% (active) throughout. Also, the inhibition in experiment [2] is 29%; in experiment [3] it was -2%. Moreover, the result in experiment [5], in experiment [6], in experiment [7] and in experiment [8] was inactive.
Turning to `C=CCc1cc(Cc2cnc(N)nc2N)c2ccc(C)nc2c1O`, the growth inhibition in experiment [1] was 3%; in experiment [4], 84% (active). Also, the inhibition in experiment [2] is 51% (active); in experiment [3], 0%. Besides, the outcome in experiment [5], in experiment [6], in experiment [7] and in experiment [8] was inactive.
Regarding `CCCCCCN=C(N)c1ccc(OCCCCCOc2ccc(C(N)=NCCCCCC)cc2)cc1`, the growth inhibition in experiment [1] was 98% (active); in experiment [4] it was 97% (active). In addition, the figures for the inhibition in experiment [2] and in experiment [3] were 55% (active) and -8%, respectively. In addition, the outcome in experiment [5], in experiment [6], in experiment [7] and in experiment [8] was inactive.
Turning to `COc1ccc2ncc(F)c(CCN3C[C@H](CNCc4ccc5c(c4)OCCO5)[C@H](O)C3)c2n1`, the results for the growth inhibition in experiment [1] and in experiment [4] were 35% and 94% (active), respectively. The figures for the inhibition in experiment [2] and in experiment [3] were 18% and 7%, respectively. In addition, the result in experiment [5], in experiment [6], in experiment [7] and in experiment [8] was inactive.
For the molecule `Cc1cccc2[nH]c(-c3ccc(-c4cccc(CN5CCN(c6ccncc6)CC5)c4)s3)nc12`, the growth inhibition is 99% (active) in experiment [1] and 101% (active) in experiment [4]. The values for the inhibition in experiment [2] and in experiment [3] were 48% and 6%, respectively. The result in experiment [5], in experiment [6], in experiment [7] and in experiment [8] was inactive.
`CN1CCN(c2ccnc3ccc(NC(=O)Nc4ccc5ccccc5c4)cc23)CC1`: the growth inhibition in experiment [1] was 99% (active); in experiment [4] it was 101% (active). In addition, the inhibition in experiment [2] is 2%; in experiment [3], -1%. Besides, the outcome in experiment [5], in experiment [6], in experiment [7] and in experiment [8] was inactive.
Regarding `CCCCNc1nc(NCCCC)c2c(C)c(Cc3ccccc3)c(NCCCC)nc2n1`, the growth inhibition in experiment [1] is 84% (active); in experiment [4], 95% (active). In addition, the inhibition in experiment [2] is 69% (active); in experiment [3], -10%. Further, the result in experiment [5], in experiment [6], in experiment [7] and in experiment [8] was inactive.
Regarding `CCc1cc(OC)c(C(=O)NC2CCN(C[C@H](O)c3ccnc4ccc(OC)cc34)CC2)cc1Br`, the growth inhibition in experiment [1] is 56% (active); in experiment [4], 98% (active). In addition, the results for the inhibition in experiment [2] and in experiment [3] were 6% and 2%, respectively. The result in experiment [5], in experiment [6], in experiment [7] and in experiment [8] was inactive.
Take `O=C(CCc1cccc(O)c1)NCC(NCCCNc1cc(=O)c2ccccc2[nH]1)c1cc(Br)cc(Br)c1` (stereo not given): the growth inhibition in experiment [1] is 37%; in experiment [4] it was 86% (active). In addition, the inhibition in experiment [2] was -6%; in experiment [3] it was -4%. Also, the result in experiment [5], in experiment [6], in experiment [7] and in experiment [8] was inactive.
As for `FC(F)(F)COc1c(CNCCCCCCNCc2ccc3ccccc3c2OCC(F)(F)F)ccc2ccccc12`, the results for the growth inhibition in experiment [1] and in experiment [4] were 79% (active) and 101% (active), respectively. The figures for the inhibition in experiment [2] and in experiment [3] were 100% (active) and 6%, respectively. The result in experiment [5], in experiment [6], in experiment [7] and in experiment [8] was inactive.
Turning to `COc1cc(-c2nc3c4ccccc4c4ccccc4c3[nH]2)cc(OC)c1OC`, the growth inhibition was 10% in experiment [1] and 90% (active) in experiment [4]. Moreover, the inhibition is 4% in experiment [2] and 5% in experiment [3]. Further, the result in experiment [5], in experiment [6], in experiment [7] and in experiment [8] was inactive.
`N#Cc1ccc(N(CCOC(=O)c2ccc(Br)s2)Cc2ccccc2C(F)(F)F)cc1C(F)(F)F`: the results for the growth inhibition in experiment [1] and in experiment [4] were 48% and 82% (active), respectively. Also, the figures for the inhibition in experiment [2] and in experiment [3] were 8% and 3%, respectively. For the same molecule, the outcome in experiment [5], in experiment [6], in experiment [7] and in experiment [8] was inactive.
On to `CCCCCCCCc1c(C)[nH]c(C)c(Br)c1=O`, for which the growth inhibition in experiment [1] was 92% (active); in experiment [4] it was 96% (active). Further, the inhibition in experiment [2] was -5%; in experiment [3] it was 7%. Moreover, the result in experiment [5], in experiment [6], in experiment [7] and in experiment [8] was inactive.
For the molecule `Cc1cc(C)c(NC(=O)N2CCCN(CCCCCNC(=O)/C=C/c3ccc(Cl)c(Cl)c3)CC2)c(C)c1`, the growth inhibition was -1% in experiment [1] and 91% (active) in experiment [4]. The inhibition in experiment [2] is 12%; in experiment [3] it was 3%. The result in experiment [5], in experiment [6], in experiment [7] and in experiment [8] was inactive.
Regarding `CN(C)CCOc1ccc(-c2cc(-c3ccc(Cl)c(O)c3)c(-c3ccncc3)[nH]2)cc1`, the growth inhibition was 92% (active) in experiment [1] and 98% (active) in experiment [4]. In addition, the inhibition is 54% (active) in experiment [2] and 5% in experiment [3]. For the same molecule, the outcome in experiment [5], in experiment [6], in experiment [7] and in experiment [8] was inactive.
